The record followed here is PubChem BioAssay (NCI).

The nature of experiment [1]: NCI Yeast Anticancer Drug Screen. Data for the rad50 strain (AID 155).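 Also: 0% = growth of vehicle-only cultures of the same strain.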 Conditions: S. cerevisiae rad50 strain growth inhibition, stronger effect = higher value. The essentials: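 Compounds were tested on a yeast strain with an engineered DNA damage repair alteration; the reported value is growth inhibition normalised to vehicle treatment.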
Experiment [2] is described as follows: NCI Yeast Anticancer Drug Screen. Data for the mec2-1 strain (AID 157). Conditions: S. cerevisiae mec2-1 strain, stronger effect = higher value. The essentials:
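Using mec2-1 yeast: add compound, measure growth, express inhibition versus vehicle-treated cultures.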

The nature of experiment [3]: NCI Yeast Anticancer Drug Screen. Data for the sgs1 mgt1 strain (AID 161).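 Also: 0% = growth of cultures given vehicle only.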 Conditions: S. cerevisiae sgs1 mgt1 strain, stronger effect = higher value. The essentials: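 Compounds are added to genetically altered yeast, and growth is compared with cultures given vehicle alone to give percent inhibition.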
Experiment [4] is described as follows: NCI Yeast Anticancer Drug Screen. Data for the cln2 rad14 strain (AID 165).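 Also: 0% = growth equal to vehicle treated cultures.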 Conditions: S. cerevisiae cln2 rad14 strain, stronger effect = higher value. The method in brief: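 Yeast strain cln2 rad14, bearing defects in cell cycle control and DNA repair, serves as the test system; values reflect growth inhibition compared with vehicle.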
Experiment [5] is described as follows: NCI Yeast Anticancer Drug Screen. Data for the bub3 strain (AID 167). Particulars: S. cerevisiae bub3 mutant strain, stronger effect = higher value. The method in brief:
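Growth of a checkpoint-deficient yeast mutant is measured after compound exposure. Values represent inhibition relative to vehicle.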

Experiment [6] in a line: NCI Yeast Anticancer Drug Screen. Data for the mlh1 rad18 strain (AID 175). Conditions: S. cerevisiae mlh1 rad18 strain growth inhibition, stronger effect = higher value. The method in brief:
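Steps: expose repair-defective yeast to compound; measure growth; express inhibition against vehicle-treated controls.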

The mark [7] stands for this setting: at 5.0 µM (retest, dose inferred, filed as 0.5).
Where [8] appears, read: at 50.0 µM (retest, dose inferred, filed as 5.0).

This is part of a sample that, as a whole, favours compounds with a hit. Of some 79,000 tested, about 15% had one in any assay. Unmarked numbers belong to inactive results. Activity calls are given as the source filed them. Rule as the data show it: active = growth inhibition above about 70%; inactive = the rest.

Consider `C=CCc1cc(Cl)ccc1O`, for which the growth inhibition in experiment [1] (setting [7]) is 1%; in experiment [1] (setting [8]), 51%; in experiment [1] (at 50.0 µM) it was 37.6%; in experiment [2] (setting [7]), -2%; in experiment [2] (setting [8]) it was 27%; in experiment [2] (at 50.0 µM) it was 79% (active). In addition, the growth inhibition in experiment [3] (setting [7]) was 1%; in experiment [3] (setting [8]), 40%; in experiment [3] (at 50.0 µM), 83.5% (active); in experiment [4] (setting [7]) it was 1%; in experiment [4] (setting [8]) it was 14%; in experiment [4] (at 50.0 µM), 61.2%. Also, the growth inhibition was 0% in experiment [5] (setting [7]); 19% in experiment [5] (setting [8]); 38.7% in experiment [5] (at 50.0 µM); 1% in experiment [6] (setting [7]); 51% in experiment [6] (setting [8]); 36.4% in experiment [6] (at 50.0 µM).

Consider `Cc1ccc(C2=Nc3c(c(C)nn3-c3ccccc3)N=C(C(=O)O)C2)cc1`, for which the growth inhibition was 1% in experiment [1] (setting [7]); 78% (active) in experiment [1] (setting [8]); 76.2% (active) in experiment [1] (at 50.0 µM); -23% in experiment [2] (setting [7]); 87% (active) in experiment [2] (setting [8]); 82.9% (active) in experiment [2] (at 50.0 µM). For the same compound, the growth inhibition is -3% in experiment [3] (setting [7]); 62% in experiment [3] (setting [8]); 88.4% (active) in experiment [3] (at 50.0 µM); -4% in experiment [4] (setting [7]); 92% (active) in experiment [4] (setting [8]); 87.5% (active) in experiment [4] (at 50.0 µM). The growth inhibition in experiment [5] (setting [7]) is 2%; in experiment [5] (setting [8]), 89% (active); in experiment [5] (at 50.0 µM), 83.4% (active); in experiment [6] (setting [7]) it was -12%; in experiment [6] (setting [8]), 86% (active); in experiment [6] (at 50.0 µM), 59.3%.

Turning to `COc1cnc2cc3c4c(cccc4c2c1)NC3=O`, the growth inhibition in experiment [1] (setting [7]) was 87% (active); in experiment [1] (setting [8]), 91% (active); in experiment [1] (at 50.0 µM) it was 80% (active); in experiment [2] (setting [7]) it was 51%; in experiment [2] (setting [8]), 89% (active); in experiment [2] (at 50.0 µM), 82.2% (active). Besides, the growth inhibition in experiment [3] (setting [7]) is 55%; in experiment [3] (setting [8]), 92% (active); in experiment [3] (at 50.0 µM), 79.7% (active); in experiment [4] (setting [7]) it was 43%; in experiment [4] (setting [8]), 83% (active); in experiment [4] (at 50.0 µM), 75% (active). Further, the growth inhibition in experiment [5] (setting [7]) is 51%; in experiment [5] (setting [8]) it was 87% (active); in experiment [5] (at 50.0 µM) it was 80.8% (active); in experiment [6] (setting [7]), 75% (active); in experiment [6] (setting [8]), 91% (active); in experiment [6] (at 50.0 µM) it was 86% (active).

Consider `CCN(CC)CC(O)c1ccc(/C=C/c2ccc(Cl)cc2)cc1` (stereo not given), for which the growth inhibition in experiment [1] (setting [7]) was 12%; in experiment [1] (setting [8]), 95% (active); in experiment [1] (at 50.0 µM), 98.1% (active); in experiment [2] (setting [7]) it was 6%; in experiment [2] (setting [8]), 97% (active); in experiment [2] (at 50.0 µM), 98% (active). The growth inhibition is 8% in experiment [3] (setting [7]); 98% (active) in experiment [3] (setting [8]); 58.5% in experiment [3] (at 50.0 µM); 12% in experiment [4] (setting [7]); 97% (active) in experiment [4] (setting [8]); 98.7% (active) in experiment [4] (at 50.0 µM). For the same compound, the growth inhibition in experiment [5] (setting [7]) was 17%; in experiment [5] (setting [8]) it was 96% (active); in experiment [5] (at 50.0 µM), 98.6% (active); in experiment [6] (setting [7]), 15%; in experiment [6] (setting [8]), 97% (active); in experiment [6] (at 50.0 µM), 98.4% (active).

Consider `Cc1ccc([N+](=O)[O-])c2c(NCCCN(C)C)c3ccccc3nc12`, for which the growth inhibition in experiment [1] (setting [7]) was 79% (active); in experiment [1] (setting [8]) it was 98% (active); in experiment [1] (at 50.0 µM) it was 97% (active); in experiment [2] (setting [7]), 97% (active); in experiment [2] (setting [8]), 99% (active); in experiment [2] (at 50.0 µM), 95.8% (active). Further, the growth inhibition in experiment [3] (setting [7]) is 93% (active); in experiment [3] (setting [8]) it was 98% (active); in experiment [3] (at 50.0 µM), 97.2% (active); in experiment [4] (setting [7]), 95% (active); in experiment [4] (setting [8]), 99% (active); in experiment [4] (at 50.0 µM), 77.3% (active). Moreover, the growth inhibition in experiment [5] (setting [7]) was 35%; in experiment [5] (setting [8]), 97% (active); in experiment [5] (at 50.0 µM), 87.8% (active); in experiment [6] (setting [7]), 92% (active); in experiment [6] (setting [8]), 99% (active); in experiment [6] (at 50.0 µM), 97% (active).

Consider `O=C(CNc1ccc([N+](=O)[O-])cc1)Nn1c(-c2ccccc2)nc2ccccc2c1=O`, for which the growth inhibition in experiment [1] (setting [7]) is 18%; in experiment [1] (setting [8]) it was 23%; in experiment [1] (at 50.0 µM), 82.1% (active); in experiment [2] (setting [7]) it was 3%; in experiment [2] (setting [8]), 26%; in experiment [2] (at 50.0 µM) it was 70.5% (active). Moreover, the growth inhibition in experiment [3] (setting [7]) is 6%; in experiment [3] (setting [8]), 25%; in experiment [3] (at 50.0 µM), 72.7% (active); in experiment [4] (setting [7]), 11%; in experiment [4] (setting [8]) it was 19%; in experiment [4] (at 50.0 µM), 38.8%. The growth inhibition was 4% in experiment [5] (setting [7]); 54% in experiment [5] (setting [8]); 91.8% (active) in experiment [5] (at 50.0 µM); 2% in experiment [6] (setting [7]); 28% in experiment [6] (setting [8]); 85.4% (active) in experiment [6] (at 50.0 µM).

For the compound `COC1=CC(=O)C(C#CCOCc2ccccc2)=CC1=O`, the growth inhibition in experiment [1] (setting [7]) is 12%; in experiment [1] (setting [8]), 99% (active); in experiment [1] (at 50.0 µM), 99.1% (active); in experiment [2] (setting [7]), 0%; in experiment [2] (setting [8]), 99% (active); in experiment [2] (at 50.0 µM), 99.2% (active). The growth inhibition in experiment [3] (setting [7]) is -6%; in experiment [3] (setting [8]) it was 79% (active); in experiment [3] (at 50.0 µM) it was 99% (active); in experiment [4] (setting [7]), -8%; in experiment [4] (setting [8]) it was 98% (active); in experiment [4] (at 50.0 µM), 94.7% (active). For the same compound, the growth inhibition in experiment [5] (setting [7]) is -16%; in experiment [5] (setting [8]) it was 99% (active); in experiment [5] (at 50.0 µM) it was 93% (active); in experiment [6] (setting [7]), 8%; in experiment [6] (setting [8]), 99% (active); in experiment [6] (at 50.0 µM), 98.8% (active).

On to `Nc1ccc(N)c2c1C(=O)c1ccccc1C2=O`, for which the growth inhibition in experiment [1] (setting [7]) is 32%; in experiment [1] (setting [8]) it was 72% (active); in experiment [1] (at 50.0 µM), 83.2% (active); in experiment [2] (setting [7]), -1%; in experiment [2] (setting [8]), 11%; in experiment [2] (at 50.0 µM) it was 11.7%. The growth inhibition in experiment [3] (setting [7]) is 2%; in experiment [3] (setting [8]), 14%; in experiment [3] (at 50.0 µM) it was 24.6%; in experiment [4] (setting [7]), 3%; in experiment [4] (setting [8]), 3%; in experiment [4] (at 50.0 µM), 6.9%. Besides, the growth inhibition in experiment [5] (setting [7]) is 0%; in experiment [5] (setting [8]), 24%; in experiment [5] (at 50.0 µM), 31.3%; in experiment [6] (setting [7]), 5%; in experiment [6] (setting [8]), 22%; in experiment [6] (at 50.0 µM), 50.6%.

On to `O=C(NC1=Nc2c(ncn2COCCO)S(=O)(=O)[N-]1)c1ccccc1.[Ag+]`, for which the growth inhibition in experiment [1] (setting [7]) is 100% (active); in experiment [1] (setting [8]) it was 99% (active); in experiment [1] (at 50.0 µM) it was 98.3% (active); in experiment [2] (setting [7]), 100% (active); in experiment [2] (setting [8]) it was 100% (active); in experiment [2] (at 50.0 µM), 98.2% (active). Moreover, the growth inhibition is 99% (active) in experiment [3] (setting [7]); 99% (active) in experiment [3] (setting [8]); 98.5% (active) in experiment [3] (at 50.0 µM); 99% (active) in experiment [4] (setting [7]); 99% (active) in experiment [4] (setting [8]); 86% (active) in experiment [4] (at 50.0 µM). The growth inhibition in experiment [5] (setting [7]) is 100% (active); in experiment [5] (setting [8]) it was 99% (active); in experiment [5] (at 50.0 µM) it was 98.3% (active); in experiment [6] (setting [7]), 99% (active); in experiment [6] (setting [8]), 99% (active); in experiment [6] (at 50.0 µM), 97.3% (active).

With `CCCCCCC[CH2][Sn]([CH2]CCCCCCC)([O]c1cccc2cccnc12)[O]c1cccc2cccnc12`, the growth inhibition in experiment [1] (setting [7]) was 21%; in experiment [1] (setting [8]), 21%; in experiment [1] (at 50.0 µM) it was 89.7% (active); in experiment [2] (setting [7]), 18%; in experiment [2] (setting [8]), 18%; in experiment [2] (at 50.0 µM) it was 87.7% (active). In addition, the growth inhibition in experiment [3] (setting [7]) was 14%; in experiment [3] (setting [8]), 14%; in experiment [3] (at 50.0 µM), 89.7% (active); in experiment [4] (setting [7]), 9%; in experiment [4] (setting [8]) it was 9%; in experiment [4] (at 50.0 µM), 85.4% (active). Further, the growth inhibition was 4% in experiment [5] (setting [7]); 4% in experiment [5] (setting [8]); 90.1% (active) in experiment [5] (at 50.0 µM); 10% in experiment [6] (setting [7]); 10% in experiment [6] (setting [8]); 86.3% (active) in experiment [6] (at 50.0 µM).
